# Shown are actives, neighbours in structure and some others; about 14% of the full set was active somewhere.
# HCMV antiviral: inhibitors of human cytomegalovirus | 410,000 tested, 4.5% active | HFF cells, HCMV-luciferase reporter, 72 h; hits give low values | activity change, negative = inhibition, % at 57.5 µM | AID 1259415; in the data active = activity change below about -60%; inconclusive = no clear call, values can overlap the other calls; inactive = above about -39%
#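 Inhibition of viral replication was scored as loss of reporter luminescence in HFFs infected with HCMV-luciferase (MOI 1 PFU/cell) for 72 h; compounds tested at 2 doses, normalized to buffer and Salinomycin controls.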
# LASV entry inh: Lassa virus entry inhibition | AID 540256 | 300,000 tested, 1.2% active | Potency, µM (titrated, usually from 37.9 µM), inactives show at the top dose activity change, negative = inhibition, most hits filed as inhibitors | Lassa virus pseudotype entry inhibition, cell reporter; calls by dose curve; tested in HEK293 cells; note: potency is the fitted concentration of half-maximal effect; nearly all actives have a fitted effect of over 50% in size
# HCV inh: inhibitors of hepatitis C virus infection | Huh7.5.1 HCVcc-Cre infection, luciferase reporter, 44 h | 340,000 tested, 3.4% active | Potency, µM (series often up to 41.8 µM), inactives show at the top dose activity change, negative = inhibition, usual class: inhibitors; note: potency is the fitted concentration of half-maximal effect
#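 HCVcc-Cre virus at an moi near 0.5 was added right after compound to cells cultured 4 h from seeding (1,000 cells/well). Luciferase activity was determined 44 h later, 15 min after substrate addition at RT.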
# Marburg entry inh: inhibitors of Marburg virus binding or cell entry | AID 540276 | 300,000 tested, 1.8% active | Marburg virus pseudotyped entry inhibition, cell reporter | Potency, µM (titrated, usually from 37.8 µM), inactives show top-dose activity change, negative = inhibition, most hits filed as inhibitors; calls by dose curve; tested in HEK293 cells; note: potency is the fitted concentration of half-maximal effect
# Pf growth 48h: inhibits P. falciparum growth in the first generation, 48 h; P. falciparum luciferase growth in erythrocytes, 48 h; Potency, µM (highest dose often 28.7 µM), without a hit: at the highest dose activity change, negative = inhibition, most hits filed as inhibitors; 310,000 tested, 5.9% active; note: potency is the fitted concentration of half-maximal effect
#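 Luminescence readout; reporter = integrated firefly luciferase in P. falciparum. RBC culture at 2% hematocrit, 0.1% parasitemia final, 37 C/5% CO2; decreased signal taken as growth inhibition.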
# Pf growth 96h: inhibits malaria parasite growth, 96 h; AID 504834; Potency, µM (series often up to 28.7 µM), inactives show at the highest dose activity change, negative = inhibition, actives largely listed as inhibitors; 320,000 tested, 6.9% active; P. falciparum luciferase reporter growth, 96 h; note: potency is the fitted concentration of half-maximal effect
#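 Two parasite generations (96 h, 37 C, 5% CO2) of compound exposure in infected erythrocytes (0.05% parasitemia, 2% hematocrit). Luciferase-reporter P. falciparum; decreased luminescence indicates inhibited growth, aimed at apicoplast-acting delayed death.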
# Active calls of the source: *; ? = inconclusive; nt = not tested or not shown; [ ] = remark or other dose. Unless noted, calls come from the whole dose curve; as a rule, active = well fitted inhibition curve with a large enough effect; inconclusive = small, poorly fitted or top-dose-only effect, or another doubt; inactive = no such curve, though single readings can be large or run the other way. % is set by controls: 0 for no effect and ±100 for the full control effect.
SMILES,HCMV antiviral,LASV entry inh,HCV inh,Marburg entry inh,Pf growth 48h,Pf growth 96h
CCN(CC)CCOc1ccc(C=NNc2nc3c([nH]2)c(=O)n(C)c(=O)n3C)cc1,70.0,19.0%[46.1 µM],7.3%,?,nt,nt
CCCCc1ccc(NC(=O)c2ccc(N(C)S(C)(=O)=O)cc2)cc1,-80.9*,-19.3%,?,?,3.5%,-1.9%
COc1cc(OC)cc(-c2oc(=O)c3cc(OC)c(OC)cc3c2C#CCCO)c1,4.5,nt,?,nt,nt,nt
CC1=NN(C(C#N)c2ccccc2C)C(C)(C)C1 (centres undefined),-64.6*,-1.8%,27.6%,-8.4%,-14.2%[5.75 µM],-1.6%
Cc1[nH]c(-c2ccc3c(c2)OCO3)nc1C(=O)O,19.8,nt,4.1%,nt,nt,-17.6%
COC(=O)c1c(C)nn(-c2ccccc2)c1-n1cccc1,-7.7,?,-10.6%,-13.4%[46.1 µM],nt,?
COc1ccc(C(C(=O)NC2CCCC2)N(Cc2ccccc2)C(=O)c2nsc(Cl)c2Cl)cc1 (centres undefined),8.1,?,?,?,?,?
CCC(=O)N1CCN(c2ccc(NC(=S)NC(=O)c3cccc([N+](=O)[O-])c3)cc2)CC1,-32.6,6.3%,-25.1%,-24.6%,1.6%,7.38µM*
CCn1c(SCC(=O)N2CCN(c3ccccc3)CC2)nnc1-c1cc2cc(Cl)ccc2o1,-80.5*,-9.9%,?,-22.4%,9.6%,-16.1%
CN(C)S(=O)(=O)c1ccc(C(=O)Nc2nc(-c3ccccc3)c(C(=O)c3ccccc3)s2)cc1,-0.7,-4.2%,12.1%,5.8%,11.0%,63.9%
O=C(NCCCN1CCOCC1)c1ccc2c(=O)n(Cc3ccccc3)c(=S)[nH]c2c1,?,-13.2%[46.1 µM],?,?,-18.1%,?
COc1nc(N(c2ccccc2)c2ccccc2)nc(-n2ccnc2)n1,14.8,?,?,?,11.7µM*,?
CCCCCc1cc(=O)oc2c(C(CCN3CCCCC3)c3ccc4c(c3)OCO4)c(OC)cc(OC)c12 (centres undefined),-80.3*,nt,?,nt,10.4µM*,4.65µM*
CC(C)(C)C1CCC2(CC1)CC(=O)c1ccccc1O2 (centres undefined),-60.5*,nt,9.2%,nt,?,-7.7%
CN(C)C1=NC[C@H](Cc2ccccc2)N1CCCC1CCCC1,-8.3,nt,?,nt,9.28µM*,?
O=C(CN1CCC(NC(=O)c2cccc(F)c2)CC1)Nc1ccc(Br)cc1,2.1,-0.1%,10µM*,8.6%,-13.2%,?
CC(=O)Nc1ccc(/C=C/c2nc3ccccc3o2)cc1,-23.7,nt,?,nt,nt,129.3%
Cc1[nH]c(-c2ccco2)nc1C(=O)O,-110.5*,13.9%,18.2%,9.2%,10.5%,6.57µM*
CCCCN(C(=O)c1ccc(C)o1)c1c(N)n(CC(C)C)c(=O)[nH]c1=O,-21.9,nt,3.2%,nt,-0.7%,18.2%
COC(=O)C1=C(C)N(CC#C[Si](C)(C)C)C(=O)N(C(C)=O)C1c1ccccc1 (centres undefined),nt,nt,nt,-5.4%[14.2 µM],nt,nt
O=C(Nc1ccc(N2CCN(c3ccc(C(F)(F)F)cn3)CC2)nc1)c1cccs1,?,-22.4%,9.3%,-9.1%[46.1 µM],?,?
Cc1cc(CN2CCN(CC(=O)Nc3cc(C(F)(F)F)ccc3-n3cncn3)CC2)no1,84.8,6.3%,-1.3%,-8.9%,10.4µM*,4.15µM*
Cc1ccc(N(CC(=O)NCc2ccc(F)cc2)S(=O)(=O)c2c(C)n[nH]c2C)cc1,-20.9,nt,25.2%,nt,-34.0%,3.2%
COc1ccc(C(=O)Nn2c(SCc3cccc([N+](=O)[O-])c3)nc3ccccc3c2=O)cc1,-70.5*,3.26µM*,?,8.91µM*,217.2%,?
CCOC(=O)C1(Cc2cccc(F)c2)CCN(CC2CC2)CC1,-26.6,-19.6%[46.1 µM],8.0%,?,17.0%,14.7µM*
SMILES,HCMV antiviral,LASV entry inh,HCV inh,Marburg entry inh,Pf growth 48h,Pf growth 96h
Cc1cc2oc(=O)cc(C)c2cc1NC(=O)CCC(=O)O,5.2,-9.4%,-25.0%,17.6%,nt,-1.7%
CCCn1nnc(NC(=S)NC(=O)c2ccccc2OC)n1,32.2,nt,-4.4%,nt,nt,nt
CCOC(=O)C1CCN(C(=O)Cn2cnc3sc(C)c(S(=O)(=O)N4CCOCC4)c3c2=O)CC1,-20.4,5.4%,8.5%,12.6%[46.1 µM],1.47µM*,?
CN(C)CCCN(C(=O)c1ccco1)c1nc(-c2ccc(Cl)cc2)cs1,112.4,nt,11.2µM*,nt,0.0%,-6.9%
CC[C@H](NC(=O)[C@H]1O[C@@H](n2cnc3c(=O)[nH]c(N)nc32)[C@H](O)[C@@H]1O)c1ccccc1,-23.4,nt,nt,nt,nt,nt
COc1ccc(-c2ccc3c(c2)N(C(C)C)C(=O)COC3)cc1,-8.0,nt,nt,nt,nt,nt
CCOC(=O)c1[nH]c2ccc(OC)cc2c1NC(=S)N1CCN(c2cccc(C)c2C)CC1,-11.8,?,10µM*,2.24µM*,?,-27.3%
O=C(CCc1ccccc1)NCc1ccncc1,31.6,nt,10.2%,nt,9.6%,3.7µM*
COc1ccc(Br)cc1CN(C)CC(=O)Nc1c(Cl)cccc1Cl,-61.0*,-15.1%,6.0%,-5.2%,3.6%,?
CCS(=O)(=O)N1CCC(C(=O)NCc2cccs2)CC1,-0.8,-0.1%,?,?,0.0%,7.38µM*
COc1ccc(-c2nc(C#N)c(NCc3ccc(F)cc3)o2)cc1OC,25.4,-1.4%,3.55µM*,0.1%,?,nt
COc1ccccc1CNC(=O)N1CCN(S(=O)(=O)c2ccc(Cl)cc2)CC1,-14.9,-7.5%,18.6%,0.0%,?,-14.7%
Cc1ccc(NC(=O)c2cc3c(=O)n(Cc4cccnc4)ccc3nc2C)cc1F,-2.4,3.8%[46.1 µM],nt,nt,nt,nt
CN(C)C1=NC[C@H](Cc2ccccc2)N1CCC1CCCC1,-12.3,nt,?,nt,10.4µM*,?
O=C(CSc1n[nH]c(-c2ccc(S(=O)(=O)NC3CCCCC3)cc2)n1)N1CCCC1,-61.2*,?,-21.6%,-25.9%,-7.0%,9.8%
COc1cc(OC)cc(C(=O)Nc2ccc(-c3nc4cc(C(C)C)ccc4o3)cc2)c1,?,-12.9%[46.1 µM],nt,nt,nt,nt
NNc1nc2c(-c3cccc(C(F)(F)F)c3)nnn2c2ccccc12,43.8,?,14.1µM*,?,6.57µM*,25.9%
CCOC(=O)c1c(C)nc(C)c(C(=O)OCC)c1-c1ccc(Br)cc1,?,-16.6%,-23.1%,?,-22.9%,13.1µM*
COCCCNC(=O)CSc1nc2cc3c(cc2c(=O)n1CCCCCC(=O)NCc1ccc2c(c1)OCO2)OCO3,6.6,?,nt,nt,nt,nt
Cc1ccc(/C=C2\SC(=S)N(CCCC(=O)Nc3cccnc3)C2=O)cc1,nt,?,0.4%,?,?,-2.1%
Cc1nc2ncnn2c(C)c1CCC(=O)NC(C)c1ccc2c(c1)OCCO2 (centres undefined),60.5,-8.0%,-9.1%,-2.6%,6.9%,nt
NC(Cc1ccc(F)cc1)c1csc(NC(=O)NC(c2ccccc2)c2ccccc2)n1 (centres undefined),-102.8*,nt,nt,nt,nt,nt

# Screening data deposited in PubChem by National Center for Advancing Translational Sciences (NCATS).
